Measurements published in the OligoGym collection.

Molecular target: CCDC124
Assay: pooled miR-30 sensor sort-seq; sequence = guide strand
Details: shRNA
Note: reference of the scale not given here.

Sequence | sensor-assay potency score (higher = more potent)
TGAGCTTGGAGTCCTCCTCCTC | -1.05
TAGGCGCTGCGTCTCCTTCTTA | -1.03
TCGTCGTCCTTCCAGTAGGCAT | -1.51

Molecular target: CCDC136
Assay: as above
Details: shRNA

Sequence | sensor-assay potency score (higher = more potent)
TTTCTCATGCTCTAACAGGGAA | -0.6
TTCCTGACACTTGTTCTTCATG | -1.21
TTCAAGTTCATTCTGCATCCGG | 0.279
TTGCGGAATCCTCTGCTGCTTG | -0.962
TTGTTGACTGACAGAGAGCCAA | -0.719
TTACAAGGAACTCAGGTTCTTA | -0.441
TAGAGAACGCAGCTCACCTTGG | -0.542
TTAAGTTCGCTTTCTTTCTCAT | -0.0696
TTTCTGAAGTCTGAGACTCTGC | -0.127
TAACAGGGAAATCTCCTCCCGT | -0.529
TTCATTTCCATTTCTGCACGGA | -0.0377
TTCTATTTCCTTAAGTTCGCTT | 0.0212

Molecular target: CCDC19
Assay: as above
Details: shRNA

Sequence | sensor-assay potency score (higher = more potent)
TTGAGGATAATCTTGCTCATGT | -0.0129
TTGAAGGGTATGCTTATCTCGG | -0.289
TTTCCTCTTGATCTCATCGATG | -0.984
TTCTGCGCCACTCTCTGTCTGC | -0.303
TTTGATTCGCTCAAACTCCTCA | 0.0568
TTAGCATTGAGGATAATCTTGC | 0.12
TTGGATCTGCTGCTTCTCCAGG | -1.06
TTTTCCTCTTGATCTCATCGAT | 0.115
TTCTTTTTGGATCTGCTGCTTC | -0.755
TTCTGTTTCATGATCTTCTTTC | -0.0443
TTCAATGCAGTACTTCTCGGGA | -0.758

Molecular target: CCDC47
Assay: as above
Details: shRNA

Sequence | sensor-assay potency score (higher = more potent)
TTAAATGTAAACAACAGTGTCC | 0.382
TTTTGCTAGAAGAAGTATCTGG | 0.452
TTCTAGATAATAACTCTCCCAG | -0.381
TTCTCTGTTGAGTCGGAACTTT | -0.845
TTCAGTAACAGAGTCTTCCATG | -0.75
TTTCATTTGCTTCTTTTCCAAC | -1.25
TAAAGTAAAGTTGCTCTCCAAA | -1.24
TAAGTCTTGTCTCTTGAGGAAC | -1.49
TTTGCTAGAAGAAGTATCTGGT | 0.978
TGCAGGAACATCAACAATCGTT | -0.762
TTGCCTTCTCTGTTGAGTCGGA | -0.0399
TTGCACTTGATCACTCACTGGC | 0.924
